From PubChem BioAssay (NCI)
“And” between values parts separate entries of the source, which are not always exact repeats. Equal values may be shown once. About 83,000 compounds went through this panel and 20% of them were active in at least one assay; those are over-represented in the sample as a whole.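 Cell lines were cultured in 96-well plates, exposed to a single compound concentration, and assessed for percent growth 48 hours later.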 The source made the active and inactive calls. The calls were made as follows: active = growth percent below 10; inactive = the rest.

Tests used:
Experiment in all cases: NCI-60 one-dose screen, 48 h (100 = growth as untreated, 0 = no growth, -100 = all killed)
Settings in all cases: 10 µM unless noted
NCI-H23 lung = system: NCI-H23 lung
NCI-H226 lung = system: NCI-H226 lung
NCI-H322M lung = system: NCI-H322M lung
HOP-62 NSCLC = system: HOP-62 NSCLC
NCI-H460 lung = system: NCI-H460 lung
HOP-92 NSCLC = system: HOP-92 NSCLC
NCI-H522 lung = system: NCI-H522 lung
A549/ATCC NSCLC = system: A549/ATCC NSCLC
786-0 renal = system: 786-0 renal
COLO 205 colon = system: COLO 205 colon

| SMILES | growth (NCI-H23 lung) | growth (NCI-H226 lung) | growth (NCI-H322M lung) | growth (HOP-62 NSCLC) | growth (NCI-H460 lung) | growth (HOP-92 NSCLC) | growth (NCI-H522 lung) | growth (A549/ATCC NSCLC) | growth (786-0 renal) | growth (COLO 205 colon) |
| --- | --- | --- | --- | --- | --- | --- | --- | --- | --- | --- |
| Oc1ccccc1C=NCCN=Cc1ccccc1O.[Fe] | 86.1% (inactive) | 85% (inactive) | 111% (inactive) | 74.9% (inactive) | 59.7% (inactive) | 98.7% (inactive) | 47.5% (inactive) | 61.6% (inactive) | 102% (inactive) | 108% (inactive) |
| COc1ccc(N)cc1OC | 105% (inactive) | 107% (inactive) | 114% (inactive) | 104% (inactive) | 119% (inactive) | 91.2% (inactive) | 103% (inactive) | 105% (inactive) | 102% (inactive) | 109% (inactive) |
| COC1C(O)CC(OC2CC(Oc3cc4cc5c(c(O)c4c(O)c3C)C(=O)[C@@H](OC3CC(OC4CC(OC6CC(C)(O)C(OC(C)=O)C(C)O6)C(O)C(C)O4)C(O)C(C)O3)[C@H]([C@H](OC)C(=O)[C@@H](O)[C@@H](C)O)C5)OC(C)C2OC(C)=O)OC1C (stereo not given in full) | -44.1% (active) | -10.6% (active) | -2.53% (active) | -11.7% (active) | -25.7% (active) | -19.7% (active) | -50.6% (active) | -64.2% (active) | 1.26% (active) | -57.6% (active) |
| Cc1cc2c(cc1-c1ccnc(/C=C/C(=O)O)c1)C(C)(C)CCC2(C)C | 88.1% (inactive) | 78.8% (inactive) | 106% (inactive) | 96.8% (inactive) | 85.3% (inactive) | 56.5% (inactive) | 76.2% (inactive) | 77.1% (inactive) | 79.6% (inactive) | 124% (inactive) |
| Nc1c(Cl)c(Cl)nc(C(=O)O)c1Cl | 104% (inactive) | 102% (inactive) | 80.8% (inactive) | 86.9% (inactive) | 102% (inactive) | 106% (inactive) | 98.6% (inactive) | 108% (inactive) | 103% (inactive) | 117% (inactive) |
| O=[N+]([O-])c1cc(Cl)c(Cl)cc1Cl | 105% (inactive) and 107% (inactive) | 114% (inactive) and 108% (inactive) | 116% (inactive) and 123% (inactive) | 112% (inactive) and 107% (inactive) | 110% (inactive) and 108% (inactive) | 110% (inactive) | 134% (inactive) and 110% (inactive) | 88.7% (inactive) and 111% (inactive) | 111% (inactive) and 112% (inactive) | 117% (inactive) and 106% (inactive) |
| CCN(CC)CCn1c(=O)n(C)c2ccccc21 | 97.4% (inactive) | 102% (inactive) | 106% (inactive) | 107% (inactive) | 106% (inactive) | 93.7% (inactive) | 108% (inactive) | 105% (inactive) | 111% (inactive) | 109% (inactive) |
| C#Cc1cccc(Nc2nc(Cl)nc3cc(NC(=O)CF)ccc23)c1 | 80.2% (inactive) | 86.6% (inactive) | 80% (inactive) | 70% (inactive) | 29.4% (inactive) | 91.1% (inactive) | 28.9% (inactive) | 55.4% (inactive) | 92.9% (inactive) | 41.8% (inactive) |
| CNC(=O)Oc1ccc(Cl)cc1SSc1cc(Cl)ccc1OC(=O)NC | 65.4% (inactive) | 102% (inactive) | 103% (inactive) | 95.2% (inactive) | 60.1% (inactive) | 42.7% (inactive) | 51.2% (inactive) | 103% (inactive) | 110% (inactive) | 110% (inactive) |
| CC(C)c1cccc(C(C)C)c1O | 97% (inactive) and 103% (inactive) | 107% (inactive) and 103% (inactive) | 99.6% (inactive) and 93% (inactive) | 111% (inactive) and 110% (inactive) | 117% (inactive) and 101% (inactive) | 100% (inactive) | 98% (inactive) | 93.1% (inactive) and 75.5% (inactive) | 108% (inactive) | 116% (inactive) and 111% (inactive) |
| CN(C)C(=S)SSC(=S)N(C)C | 98.9% (inactive) and 138% (inactive) | 99.3% (inactive) and 110% (inactive) | 75.3% (inactive) and 94.9% (inactive) | 111% (inactive) and 112% (inactive) | -20.9% (active) and 92.9% (inactive) | 102% (inactive) | 25.3% (inactive) and 24.4% (inactive) | 80% (inactive) and 71.6% (inactive) | 107% (inactive) and 101% (inactive) | 63.1% (inactive) and 70.6% (inactive) |
| CN1[C@@H](CC(=O)c2ccccc2)CCC[C@H]1CC(=O)c1ccccc1 | 97.2% (inactive) | 96.7% (inactive) | 110% (inactive) | 110% (inactive) | 115% (inactive) | 111% (inactive) | 86.9% (inactive) | 93.8% (inactive) | 108% (inactive) | 114% (inactive) |
| CC[C@H](C)[C@H](NC(=O)[C@H]1CCCCN1C)C(=O)N(C)[C@H](CCc1nc(C(=O)N[C@@H](Cc2ccccc2)C[C@H](C)C(=O)O)cs1)C(C)C | 29.9% (inactive) | 31% (inactive) | 49.9% (inactive) | 12.6% (inactive) | 8.77% (active) | 30.3% (inactive) | -6.97% (active) | 22.4% (inactive) | 31.8% (inactive) | -37.9% (active) |
| CO[C@H]1[C@H](O[C@@H]2C[C@@H]3C/C=C/C(=O)O[C@@H](CO)C[C@H](O)[C@@H]4C[C@H](C)[C@H](C/C=C\C=C\[C@H](C)C[C@H](C2)O3)O4)O[C@@H](C)[C@H](O)[C@H]1O | 22.5% (inactive) | 37.9% (inactive) | 89.5% (inactive) | 65.8% (inactive) | 54.5% (inactive) | 95.2% (inactive) | 27.2% (inactive) | 47% (inactive) | 78.7% (inactive) | 37.6% (inactive) |
| O=Cc1cn(Cc2ccccc2)c2ccccc12 | 80.1% (inactive) | 28.2% (inactive) | 86% (inactive) | 65.8% (inactive) | 20.9% (inactive) | 74.4% (inactive) | 121% (inactive) | 76.6% (inactive) | 87.6% (inactive) | 15.4% (inactive) |
| COc1ccn(C)c(=O)c1C#N | 105% (inactive) | 91.6% (inactive) | 92.3% (inactive) | 83.5% (inactive) | 108% (inactive) | 116% (inactive) | 66.5% (inactive) | 83.7% (inactive) | 104% (inactive) | 95.9% (inactive) |
| CC1OC(=O)C(C(C)C)NC(=O)C(C(C)C)OC(=O)C(C(C)C)NC(=O)C(C)OC(=O)C(C(C)C)NC(=O)C(C(C)C)OC(=O)C(C(C)C)NC(=O)C(C)OC(=O)C(C(C)C)NC(=O)C(C(C)C)OC(=O)C(C(C)C)NC1=O (stereo not given) | -2.18% (active) | 0.0533% (active) | -3.44% (active) | -50% (active) | -11.9% (active) | -38.8% (active) | -21.2% (active) | -41.2% (active) | -6.45% (active) | -81% (active) |
| COc1ccc2c(c1)C1(C)CCN(C)CC(C1)C2O (stereo not given) | 98.1% (inactive) | 81.7% (inactive) | 105% (inactive) | 100% (inactive) | 105% (inactive) | 101% (inactive) | 90.2% (inactive) | 95.1% (inactive) | 94.8% (inactive) | 103% (inactive) |
| CCOC(=O)c1cncn1C(C)c1ccccc1 (stereo not given) | 118% (inactive) | 105% (inactive) | 101% (inactive) | 97.7% (inactive) | 118% (inactive) | 95.8% (inactive) | 94.3% (inactive) | 103% (inactive) | 97% (inactive) | 109% (inactive) |
| CN(C)c1ccc(C=C2C(=O)NC(=O)NC2=O)cc1 | 70.8% (inactive) | 97.6% (inactive) | 123% (inactive) | 110% (inactive) | 102% (inactive) | 86.8% (inactive) | 69.6% (inactive) | 92.6% (inactive) | 109% (inactive) | 107% (inactive) |
| COc1cc(C2C3=C(CCCC3=O)N(CCO)c3cc4c(cc32)CCC4)cc(OC)c1OC (stereo not given) | 80.8% (inactive) | 103% (inactive) | 75.1% (inactive) | 92.6% (inactive) | 36.4% (inactive) | 76% (inactive) | 62.7% (inactive) | 58.9% (inactive) | 84.6% (inactive) | 74% (inactive) |
| NC(N)=NC(N)=Nc1ccc(Cl)cc1 | 103% (inactive) | 98.5% (inactive) | 109% (inactive) | 112% (inactive) | 106% (inactive) | 89.7% (inactive) | 93.6% (inactive) | 111% (inactive) | 115% (inactive) | 112% (inactive) |
| CCOC(=O)c1ccccc1C(=O)OCC | 109% (inactive) | 94.6% (inactive) | 97.8% (inactive) | 92.6% (inactive) | 112% (inactive) | 89.4% (inactive) | 61.1% (inactive) | 99.2% (inactive) | 96.4% (inactive) | 120% (inactive) |
| O=C(CBr)OCCOC(=O)CBr | 84.7% (inactive) | 109% (inactive) | 97.7% (inactive) | 109% (inactive) | 95% (inactive) | 114% (inactive) | -74.6% (active) | 92.8% (inactive) | 24.4% (inactive) | 104% (inactive) |
